Growth data for twelve compounds are collected here from PubChem BioAssay (NCI).

“And” between values parts separate entries of the source, which are not always exact repeats. Identical values can stand only once. About 83,000 compounds went through this panel and 20% of them were active in at least one assay; those are over-represented in the sample as a whole.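 96-well plates, one dose, 48 hours. Percent growth reported; active if below 10.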 The source made the active and inactive calls.

Common to all, as to test: NCI-60 one-dose screen, 48 h (100 = growth as untreated, 0 = no growth, -100 = all killed)
One assay concerns HCT-15 colon. The following applies: 10 µM unless noted.
A further assay relates to HT29 colon. The following applies: 10 µM unless noted.
The subject of a further assay is SNB-75 CNS. The following applies: 10 µM unless noted.
In the next assay the test system is U251 CNS. The following applies: 10 µM unless noted.
In another assay the test system is PC-3 prostate. The following applies: 10 µM unless noted.
In another assay the test system is SK-MEL-5 melanoma. The following applies: 10 µM unless noted.
The subject of the next assay is UACC-62 melanoma.
The subject of another assay is LOX IMVI melanoma. The following applies: 10 µM unless noted.
The next assay has as its system SK-MEL-28 melanoma. The following applies: 10 µM unless noted.

As for `COCCCNC1=C(C#N)C(=O)NC(c2cccs2)S1` (stereo not drawn), the growth in the assay on HCT-15 colon was 98.2% (inactive); in the assay on HT29 colon, 99.9% (inactive); in the assay on SNB-75 CNS, 83.2% (inactive); in the assay with U251 CNS, 100% (inactive); with PC-3 prostate it was 100% (inactive); in the assay with SK-MEL-5 melanoma it was 95.3% (inactive). For the same compound, the growth was 91.7% (inactive) with UACC-62 melanoma (10 µM unless noted), 105% (inactive) in the assay with LOX IMVI melanoma and 113% (inactive) in the assay on SK-MEL-28 melanoma.

`Cc1cc2ccccc2c2cc3ccccc3cc12`: the growth in the assay with HCT-15 colon is 82.4% (inactive); in the assay with HT29 colon it was 88.3% (inactive); in the assay with SNB-75 CNS, 100% (inactive); in the assay with U251 CNS it was 102% (inactive); in the assay on PC-3 prostate, 90.8% (inactive); in the assay on SK-MEL-5 melanoma, 89.8% (inactive). Also, the growth in the assay with UACC-62 melanoma (10 µM unless noted) is 87.8% (inactive); in the assay with LOX IMVI melanoma it was 95.4% (inactive); in the assay on SK-MEL-28 melanoma it was 107% (inactive).

Consider `C#CCOC(=O)C(N)CS` (stereo not drawn), for which the growth in the assay on HCT-15 colon is 100% (inactive); in the assay on HT29 colon it was 110% (inactive); in the assay with SNB-75 CNS, 81.9% (inactive); with U251 CNS it was 101% (inactive); in the assay on PC-3 prostate, 90.5% (inactive); in the assay on SK-MEL-5 melanoma, 104% (inactive). The growth in the assay on UACC-62 melanoma (10 µM) was 88.5% (inactive); with UACC-62 melanoma (100 µM) it was 87.6% (inactive) and 90.2% (inactive); with LOX IMVI melanoma it was 101% (inactive); in the assay on SK-MEL-28 melanoma, 94.9% (inactive).

For the compound `CCN(CC)C(CC(=O)c1ccccc1)C(=O)c1ccccc1` (stereo not drawn), the growth is 64.6% (inactive) in the assay with HCT-15 colon; 95.1% (inactive) in the assay with HT29 colon; 114% (inactive) in the assay with SNB-75 CNS; 93.7% (inactive) with U251 CNS; 101% (inactive) in the assay with PC-3 prostate; 94.5% (inactive) in the assay on SK-MEL-5 melanoma. The figures for the growth in the assay with UACC-62 melanoma (10 µM unless noted), in the assay with LOX IMVI melanoma and in the assay on SK-MEL-28 melanoma were 99.7% (inactive), 88.6% (inactive) and 118% (inactive), respectively.

In the case of `O=C(O)c1ccc2c3ccc(C(=O)O)c4c(C(=O)O)ccc(c5ccc(C(=O)O)c1c25)c43`, the growth in the assay on HCT-15 colon is 108% (inactive); in the assay with HT29 colon it was 111% (inactive); in the assay on SNB-75 CNS it was 85.4% (inactive); in the assay with U251 CNS, 106% (inactive); with PC-3 prostate it was 101% (inactive); with SK-MEL-5 melanoma it was 102% (inactive). Further, the growth was 90.9% (inactive) in the assay with UACC-62 melanoma (10 µM unless noted), 92.7% (inactive) in the assay on LOX IMVI melanoma and 112% (inactive) in the assay with SK-MEL-28 melanoma.

`O=c1[nH]c(=O)c2[nH]c(=O)[nH]c2[nH]1`: the growth is 99% (inactive) in the assay on HCT-15 colon; 105% (inactive) in the assay on HT29 colon; 89.8% (inactive) in the assay with SNB-75 CNS; 101% (inactive) with U251 CNS; 96.2% (inactive) in the assay on PC-3 prostate; 100% (inactive) with SK-MEL-5 melanoma. Besides, the growth is 99.8% (inactive) in the assay on UACC-62 melanoma (10 µM unless noted) and 98.9% (inactive) in the assay with SK-MEL-28 melanoma.

With `COc1ccc(CCNC(=S)NN)cc1OC`, the growth is 123% (inactive) in the assay on HCT-15 colon; 104% (inactive) in the assay with HT29 colon; 106% (inactive) with SNB-75 CNS; 105% (inactive) in the assay on U251 CNS; 101% (inactive) in the assay with PC-3 prostate; 103% (inactive) with SK-MEL-5 melanoma. The values for the growth in the assay with UACC-62 melanoma (10 µM unless noted), in the assay on LOX IMVI melanoma and in the assay with SK-MEL-28 melanoma were 115% (inactive), 103% (inactive) and 114% (inactive), respectively.

For `N=c1sc2ccccc2n1CC(=O)O`, the growth in the assay with HCT-15 colon is 103% (inactive); in the assay with HT29 colon, 98% (inactive); in the assay on SNB-75 CNS, 100% (inactive); in the assay with U251 CNS it was 91.8% (inactive); in the assay with PC-3 prostate it was 92.7% (inactive); with SK-MEL-5 melanoma, 104% (inactive). The values for the growth in the assay on UACC-62 melanoma (10 µM unless noted), in the assay with LOX IMVI melanoma and with SK-MEL-28 melanoma were 97.2% (inactive), 98.7% (inactive) and 112% (inactive), respectively.

Regarding `Clc1ccc2c(c1)N(C1CCCN(Cc3ccccc3)C1)c1ccccc1S2` (stereo not drawn), the growth in the assay with HCT-15 colon is 26.6% (inactive); with HT29 colon it was 76.7% (inactive); with SNB-75 CNS it was 27.6% (inactive); in the assay on U251 CNS, 17.4% (inactive); with PC-3 prostate, 45% (inactive); in the assay on SK-MEL-5 melanoma, 23.3% (inactive). In addition, the growth is 44% (inactive) in the assay on UACC-62 melanoma (10 µM unless noted), 57% (inactive) with LOX IMVI melanoma and 56.9% (inactive) with SK-MEL-28 melanoma.

With `NNC(=O)Nc1ccccc1`, the growth in the assay on HCT-15 colon is 99.8% (inactive); in the assay on HT29 colon it was 106% (inactive); in the assay with SNB-75 CNS it was 87.9% (inactive); in the assay on U251 CNS it was 99.1% (inactive); in the assay with PC-3 prostate, 93.5% (inactive); in the assay with SK-MEL-5 melanoma, 101% (inactive). Also, the growth in the assay with UACC-62 melanoma (10 µM unless noted) is 94.3% (inactive); in the assay on LOX IMVI melanoma, 98.1% (inactive); with SK-MEL-28 melanoma, 109% (inactive).

Regarding `COC(=O)c1nc(N)nc(C(=O)OC)c1C(=O)c1ccc(F)cc1`, the growth is 103% (inactive) in the assay with HCT-15 colon; 115% (inactive) with HT29 colon; 99.1% (inactive) in the assay on SNB-75 CNS; 102% (inactive) in the assay with U251 CNS; 104% (inactive) with PC-3 prostate; 103% (inactive) with SK-MEL-5 melanoma. Further, the growth in the assay with UACC-62 melanoma (10 µM unless noted) was 105% (inactive); in the assay on LOX IMVI melanoma, 98.6% (inactive); in the assay with SK-MEL-28 melanoma, 115% (inactive).

For `O=C1C=CC[C@H](/C=C/c2ccccc2)O1`, the growth with HCT-15 colon is 33.4% (inactive) and -52.8% (active); in the assay on HT29 colon it was 29.8% (inactive) and 28.4% (inactive); in the assay on SNB-75 CNS it was 53.8% (inactive) and 70.9% (inactive); in the assay with U251 CNS it was 12.8% (inactive) and -30% (active); in the assay on PC-3 prostate, 20.2% (inactive) and 13% (inactive); in the assay with SK-MEL-5 melanoma, 31.7% (inactive) and -11.8% (active). Further, the growth in the assay on UACC-62 melanoma (10 µM unless noted) is 81.7% (inactive) and 6.21% (active); with LOX IMVI melanoma, 5.77% (active) and -35.8% (active); in the assay with SK-MEL-28 melanoma it was 40.3% (inactive) and -22.5% (active).
